# Experimental data from patent US20090232783, “Method for Regulating Production of Hemoglobin Beta Chains” (published 2009).
# Molecular target: Nuclear ferritin-H (K562 nuclear extract, crude or heat/proteinase K enriched) (Homo sapiens, UniProt P02794 P02794:2-183)
# Experiment: competition; 20-fold greater competitor concentration than wt needed for 50% inhibition; 1000-fold vs 50-fold excess
# Details: protein: extract; dsDNA, one strand shown
# Experimental: Gel mobility shift assays. Gel retardation assays (i.e., gel shifts) were used to determine DNA binding of the extract proteins to the Rsa I (95 bp) fragment and synthetic oligonucleotides (Berg et al., (1989) Nucleic Acids Res 17, 8833-52; Fried & Crothers (1981) Nucleic Acids Res 9, 6505-25). Each reaction contained 0.5-2 ng of DNA, 1.0-5.0 ug of extract protein, 1.0-5.0 ug of poly dI:poly dC, 100 mM KCl, and binding buffer (Berg et al., (1989) Nucleic Acids Res 17, 8833-52). Unlabeled competitor oligonucleotides ranged from 15- to 2000-fold molar excess and were included in the reaction mixture with the probe before adding protein. Gels used for retardation assays were 4%, 5%, or 6% acrylamide and the running buffer was low ionic strength TAE (Berg et al., (1989) Nucleic Acids Res 17, 8833-52).
# Definition of the binding site with competition gel shifts. To further localize the binding of ferritin, the 37 bp oligonucleotide was mutated in different places, replacing six nucleotides at a time with all A's, all C's, or all G's, with complementary nucleotide replacements in the opposing strand (FIG. 4A). A competition gel shift assay was done with the partially purified protein from heated K562 nuclear extract, in which each of the unlabeled mutant oligos as well as the native sequence was competed against the 32-P-labeled native sequence for binding.
row,Sequence,binding signal [fold]
1,AACTCCTAAGCAAAAAACAGAAGAGCCAAGGACAGGT,20
